Compound activity (PubChem BioAssay)
Hits are enriched below; roughly 19% of the tested compounds scored in any of these assays.
HT1080 IDH1KD tx: HT-1080 IDH1 knockdown cell toxicity (counter line); HT-1080 IDH1 knockdown viability, ATP luminescence, 48 h; Potency, µM (titrated, usually from 46.1 µM), usual class: cytotoxic; 360,000 tested, 2% active
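Using the IDH1-knockdown HT-1080 line run in the same batch and compound series as the NT line, viability after 48 h at 37 °C was determined by CellTiter-Glo luminescence and expressed as % activity.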
HT1080-NT tox: kills 2HG-producing HT-1080-NT fibrosarcoma cells. Potency, µM (series often up to 46.1 µM), most hits filed as cytotoxic. 360,000 tested, 1.6% active. HT-1080-NT fibrosarcoma viability, CellTiter-Glo ATP luminescence, 48 h;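 further: NT is the 2HG producing partner of a matched IDH1 knockdown line; nearly all actives have a fitted effect of over 55% in size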
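Fibrosarcoma NT cells, 750 per well in 5% FBS RPMI, were exposed to compound for 48 hours. Viability: CellTiter-Glo luminescence.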
DT40 TDP1 no CPT: qHTS for Inhibitors of human tyrosyl-DNA phosphodiesterase 1 (TDP1): qHTS in cells in absence of CPT; AID 686978, 2013; 420,000 tested, 15% active; DT40 Tdp1-/- hTDP1 cells, no CPT, ATP luminescence, 48 h; Potency, µM (top dose mostly 46.2 µM), usual class: inhibitors; further: nearly all actives have a fitted effect of over 55% in size
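Compound effects on proliferation are scored in DT40 Tdp1-/-;hTDP1 cells in the absence of CPT. ATP levels (CellTiter-Glo luminescence) are recorded after a ≥48 hr, 37 °C incubation.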
IL-1B inflam inh: inhibitors of inflammasome signaling (IL-1 beta secretion) | THP-1 LPS/ATP IL-1B secretion, AlphaLISA, 16 h; active compounds read low | activity change, % at 57.5 µM | 360,000 tested, 4.7% active | AID 743279; in the data active means activity change below about -50%; inconclusive means mostly about -30% to -49%
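THP-1 cells pretreated 1 hr with compounds (up to 57.5 uM final), then stimulated with LPS (250 ng/mL final) plus ATP (1.25 mM final); secreted IL-1B measured by AlphaLISA after 16 hr, decreased signal indicating inhibition.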
DT40 TDP1 CPT: growth inhibition of DT40 Tdp1-/-;hTDP1 cells with camptothecin (screen for TDP1 inhibitors); chicken DT40 Tdp1-/-;hTDP1 cells + 20 nM CPT, ATP luminescence, 48 h; 420,000 tested, 12% active; AID 686979; Potency, µM (doses to about 46.2 µM), usual class: inhibitors; further: nearly all actives have a fitted effect of over 55% in size
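Chicken DT40 Tdp1-/- cells stably complemented with human TDP1 were seeded at 400 cells/well in medium containing 20 nM camptothecin, exposed to pin-transferred compounds, and grown at 37 °C for at least 48 hr. Viability was read as ATP luminescence.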
Numbers stand for hits; – = inactive; ? = inconclusive; · = no result shown; [ ] = remark or other dose. Unless noted, the call rests on the fitted dose curve; in most records, active means well fitted curve in the direction sought with a large enough effect; inconclusive means small, poorly fitted or top-dose-only effect, or another doubt; inactive means no such curve, though single readings can be large; an effect the other way counts as inactive or inconclusive.

SMILES	HT1080 IDH1KD tx	HT1080-NT tox	DT40 TDP1 no CPT	IL-1B inflam inh	DT40 TDP1 CPT
Cc1cc(C(=O)N/N=C/c2cc(Br)cc([N+](=O)[O-])c2O)c2ccccc2n1	?	?	?	–	?
O=C1NC(c2ccc(Br)cc2)=N/C1=C/c1ccco1	–	–	?	–	7.31µM
CC(Oc1ccccc1)C(=O)Nc1nc(-c2ccccn2)cs1 (configuration not stated)	?	–	3.26µM	-103.1	3.66µM
CSC1=NC(C)(C)C=C(/C=C/c2ccc(Cl)cc2)N1	?	23µM	16µM	-101	21µM
CCc1nc2sc3c(c2c(=O)n1NC(=O)CCl)CCCC3	?	–	?	-77	21µM
CCC/C=C/c1ccc(CN2C(CC(C)C)C(=O)N(Cc3cn(Cc4ccco4)nn3)CCS2(=O)=O)cc1 (configuration not stated)	?	?	?	-62	?
OCCN1C2=NCCCN2c2ccccc21	–	–	–	–	–
Cc1nn(-c2ccccc2)cc1/C=N/NC(N)=S	–	–	?	–	18µM
COc1ccc(CCN(C)c2ccc(C(N)=O)cc2[N+](=O)[O-])cc1OC	–	–	–	–	29µM
COc1ccc(OCC(=O)Nc2ccc3nc(C)sc3c2)cc1	–	–	–	–	–
O=C1CC(=C(c2ccccc2)c2ccccc2)C(=O)N1CCCCN1CCN(c2ccccc2)CC1	16µM	18µM	9.2µM	?	15µM
c1ccc(Cn2c(Sc3nnnn3-c3ccccc3)nnc2-c2ccccc2)cc1	–	–	?	-59	?
CCCCc1c(C)nc2c(-c3ccc(OC)cc3)c(C)[nH]n2c1=O	·	·	10µM	·	16µM
O=c1[nH]c2ccc(NCc3ccccc3OCc3ccc(Cl)cc3)cc2[nH]1	?	16.4µM	?	–	23.1µM
COc1ccc(N2CC(C(=O)Nc3cc(C)ccn3)CC2=O)cc1 (configuration not stated)	–	–	–	–	–
CCOC(=O)C(C)(C)N(Cc1ccccc1C)S(=O)(=O)c1ccc(Cl)c([N+](=O)[O-])c1	?	?	12µM	-97	?
CN1CCN(c2ccc(CNC(=O)C3Cc4c(-c5ccc6c(c5)OCO6)ccnc4O3)cc2)CC1 (configuration not stated)	–	–	?	–	–
O=C(COC(=O)/C=C/c1cccc(Br)c1)Nc1ccc(Cl)cn1	–	–	–	–	–
Cn1c(-c2ccccc2)c(/C=N/NC(=O)c2cccnc2)c2ccccc21	?	–	23µM	–	–
CCOC(=O)C(=C1Nc2ccccc2N1)n1c(-c2cccnc2)nc2ccccc21	–	–	?	–	11.6µM
COc1ccccc1/C=C/C(=O)/C=C/c1ccccc1O	5.8µM	6.5µM	2.9µM	-98	2.9µM
CCOC(=O)C1CCCN(C(=O)c2sc3nc(-c4ccccc4)cn3c2C)C1 (configuration not stated)	–	–	?	–	?
Cc1c(CCC(=O)N[C@@H](CC(C)C)C(=O)O)c(=O)oc2cc3oc4c(c3cc12)CCCC4	–	–	–	–	–
COc1ccc(C(=O)Cn2c(NCCO)nc3ccccc32)cc1OC	–	–	–	–	–
COc1ccc([N+](=O)[O-])cc1N(CC(=O)NCCCOC(C)C)S(C)(=O)=O	–	–	–	–	–
SMILES	HT1080 IDH1KD tx	HT1080-NT tox	DT40 TDP1 no CPT	IL-1B inflam inh	DT40 TDP1 CPT
Cc1ccc2[nH]c3c(c2c1)CN(C(=O)CN(C)CC1OCCO1)CC3	–	–	–	–	–
O=C(NCC(O)CO)c1c(I)c(C(=O)NCC(O)CO)c(I)c(N(CCO)C(=O)CO)c1I (configuration not stated)	·	·	–	·	–
COc1cccc(OCCn2cc(C(=O)c3ccco3)c3ccccc32)c1	?	–	16.4µM	–	16.4µM
COc1ccc(CCN(C(=O)C(F)(F)F)C(C(=O)NC2CCCC2)c2cccs2)cc1 (configuration not stated)	?	8.91µM	6.51µM	–	6.51µM
CN(C)c1ccc(/C=C/C(=O)c2ccc(O)cc2)cc1	–	–	10.3µM	-105.6	?
CCc1nc2c(OCc3ccc(F)c(F)c3)cccn2c1N(C)C(=O)c1ccncc1	–	–	–	–	–
O=C1NC[C@H](CCCCN2CCN(CC3CCCCC3)C(=O)C2=O)N(CC2CCCCC2)C1=O	–	–	–	–	–
Cc1ccc(NC(=O)c2ccc(NC(=O)N3CCSc4nc(C)cc(C)c43)cc2)c(Cl)c1	·	·	–	·	?
OC(c1ccc(F)c(F)c1)c1nc(-c2cncnc2)cs1 (configuration not stated)	–	–	?	–	–
CC(C)(C)c1ccc(C(=O)C2CCCN(C(=O)c3ccccn3)C2)cc1 (configuration not stated)	–	–	?	–	9.2µM
CCc1nc2ccc(C(=O)N3CCN(C(C)=O)CC3)cn2c1N(C)C(=O)c1cccc(OC)c1	–	–	–	–	–
Cc1ccc(NC(=S)c2nc3ccccc3s2)cc1	–	–	?	–	?
O=C(O)C1CCCN(S(=O)(=O)c2ccc(Br)s2)C1 (configuration not stated)	?	–	–	–	–
CC1CCc2sc(NC(=O)C3CC(Cl)=CCC3C(=O)O)c(C#N)c2C1 (configuration not stated)	–	–	–	–	–
CCOC(=O)C1CCN(c2c(NCCCN(CC)c3ccccc3)c(=O)c2=O)CC1	–	–	–	–	–
CS(=O)(=O)Nc1ccc(C2=NN(C(=O)c3ccco3)C(c3ccccc3F)C2)cc1 (configuration not stated)	–	–	18µM	–	?
O=C(CSc1nc(Nc2ccccc2)nc(N2CCOCC2)n1)N1CCc2ccccc21	–	–	18µM	–	?
Cc1ccc(S(=O)(=O)c2[nH]c(-c3ccccc3)nc2SCC(N)=O)cc1	·	·	–	·	–
COCC(C)n1c(COc2ccccc2F)nnc1SCC(=O)c1c(N)n(C)c(=O)n(C)c1=O (configuration not stated)	–	–	?	–	–
C=CCN1C(C(=O)c2ccccc2)=C(OC(=O)COc2ccccc2)c2ccccc2S1(=O)=O	?	?	?	–	?
COc1ccccc1NC(=O)CSc1nncs1	–	–	–	–	–
O=c1c(-c2cccc(Cl)c2)nc2cncnc2n1Cc1ccccc1Cl	·	·	–	·	–
CCN1C(C(=O)c2ccccc2)=C(OC(=O)COc2ccc(OC)cc2)c2ccccc2S1(=O)=O	·	·	4.6µM	·	5.2µM
